Screens as filed in PubChem.
Shown are actives, neighbours in structure and some others; about 3% of the full set was active somewhere.
aSyn UTR inh – MLPCN primary screen, SNCA 5' untranslated region. alpha-synuclein 5'UTR reporter, inhibitor activity. inhibition, % (tested at 7.5 µM). 300,000 compounds, 0.82% hits. AID 1813, 2009; in the data active = inhibition above about 60%;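 also: H4 neuroglioblastoma cells stably carrying SNCA 5'UTR luciferase fusion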
KLF5 inhibitor – KLF5 expression inhibitors, primary screen, DLD-1 cells, luminescence | AID 1700, 2009 | DLD-1 KLF5 promoter-luciferase reporter | 290,000 compounds, 0.23% hits | inhibition, % at 5 µM;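 active = inhibition above a per-plate limit of that plate's mean compound inhibition plus 3 SD, cut at about 60% in these data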;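 also: higher means less KLF5 promoter-driven luciferase light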
IEC-6 tox – cytotoxicity in IEC-6 intestinal epithelial cells, primary screen, cytotoxicity control for KLF5 inhibitor project, cell-based, luminescence; IEC-6 cytotoxicity, luminescence viability; inhibition, % at 5 µM; 290,000 compounds, 0.78% hits; AID 1825, 2009; in the data active = inhibition above about 22%
SKKanGAS inh – S. pyogenes SKKanGAS growth inhibitors in kanamycin, primary screen, streptokinase expression inhibitor project, SKKanGAS strain, BacTiter-Glo luminescence; 6 h; inhibition, % at 7.5 µM; 300,000 compounds, 1.3% hits;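 active = mean replicate score, as percent of positive control median, at least 50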;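 also: strain carries kanamycin resistance gene driven by streptokinase promoter and grows in 40 µg/ml kanamycin; loss of luminescence reflects streptokinase promoter inhibition or plain growth inhibition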
CSC inhib – cancer stem cell viability inhibitors, primary screen, luminescence | inhibition, % at 7.5 µM | cancer stem cell-like cells viability | 300,000 compounds, 1.1% hits; in the data active = inhibition above about 75%; tested in HMLE shEcad cells
Of the large screens only hits and unclear results are named; the others gave an inactive call.

Cc1cc(C(=O)NNc2ccccc2F)no1	none
Cc1nn(Cc2c(Cl)cccc2Cl)c(C)c1NC(=O)c1cn(-c2ccccc2)nc1-c1ccccc1	aSyn UTR inh 122.3, SKKanGAS inh 62.9, CSC inhib 165.4
O=C(COc1ccc([N+](=O)[O-])cc1)NNC(=S)NC(=O)c1ccc(Br)cc1	SKKanGAS inh 55
O=C(CC(=O)c1cc(Cl)ccc1O)c1ccccc1	SKKanGAS inh 111
CC(C)Cn1c(=O)c(C(=O)Nc2ccncc2)c(O)c2ccccc21	aSyn UTR inh 65.8, SKKanGAS inh 95.7, CSC inhib 135.4 (no result: KLF5 inhibitor, IEC-6 tox)
CCn1cc(C(=O)O)c(=O)c2cc(F)c(N/N=C/c3ccccc3[N+](=O)[O-])cc21	SKKanGAS inh 79
O=C(NCCCN1CCOCC1)C(=O)N/N=C/c1c2ccccc2cc2ccccc12	aSyn UTR inh 67
CCOC(=O)c1sc(N(Cc2ccccc2)C(=O)CCl)nc1C	none
CN(c1ccccc1)S(=O)(=O)c1ccc(C(=O)Nc2nnc(-c3ccc(F)cc3)o2)cc1	SKKanGAS inh 103
CC(Oc1ccc(Br)cc1)C(=O)NCC(c1cccs1)N1CCOCC1 (centres undefined)	none (no result: KLF5 inhibitor, IEC-6 tox)
COc1ccc(NC(=O)COc2ccccc2C)cc1S(=O)(=O)N1CCCCC1	none (no result: KLF5 inhibitor, IEC-6 tox)
Cc1c(NCc2cc(Cl)ccc2O)c(=O)n(-c2ccccc2)n1C	none
O=C(COC(=O)CCN1C(=O)/C(=C\C=C\c2ccccc2)SC1=S)Nc1ccc(Br)cc1	aSyn UTR inh 65
O=C(Cc1ccccc1)N/N=C/c1ccc([N+](=O)[O-])s1	none
CCN(CC)CCCC(C)Nc1c2ccc(Cl)cc2nc2ccc(OC)cc12 (centres undefined)	none (no result: aSyn UTR inh, SKKanGAS inh, CSC inhib)
COc1ccc(/C=N/NC(=O)c2[nH]c3ccc(Br)cc3c2-c2ccccc2)c(C(=O)O)c1OC	none
Cc1ccccc1-n1c(SCC(=O)NC(N)=O)nc2sc(-c3ccccc3)cc2c1=O	SKKanGAS inh 85.9 (no result: CSC inhib)
COc1ccc(-c2nc(CN3CCN(c4cc(C)nc(C)c4)CC3)c(C)o2)c2ccccc12	aSyn UTR inh 68
Cn1cc(CCNC(=O)CC2C(=O)NCCN2CC(c2ccccc2)c2ccccc2)cn1 (centres undefined)	none
COc1cc2c(c(OC)c1OC)C(=O)CC2	none (no result: CSC inhib)
CC(C)=CCC[C@](C)(O[C@@H]1O[C@H](CO[C@@H]2O[C@H](CO)[C@@H](O)[C@H](O)[C@H]2O)[C@@H](O)[C@H](O)[C@H]1O)C1CC[C@]2(C)C1C(=O)CC1[C@@]3(C)CC[C@H](O[C@H]4O[C@@H](CO)[C@H](O)[C@@H](O)[C@@H]4O)C(C)(C)C3CC[C@]12C (some centres undefined)	none (no result: aSyn UTR inh, KLF5 inhibitor, IEC-6 tox, SKKanGAS inh)
Cc1cccc(C(=O)NC(C)C(=O)NC(c2nc3ccccc3[nH]2)C(C)C)c1 (centres undefined)	none (no result: aSyn UTR inh, KLF5 inhibitor, IEC-6 tox, SKKanGAS inh)
Cc1cc(C)cc(NC(=O)CCc2nc3sc4c(c3c(=O)[nH]2)CCCC4)c1	CSC inhib 89 (no result: KLF5 inhibitor, IEC-6 tox)
O=S(=O)(c1ccc(-c2cnc(C3CC3)o2)cc1)N1CCN(c2ccccc2)CC1	none
O=C(NCc1ccccn1)c1cccc(NS(=O)(=O)c2cccc(F)c2)c1	none
CC(=O)OCC1O[C@@H](O[C@@H]2C[C@H]3C(C)(C)[C@H](OC(C)=O)CC[C@]3(C)[C@H]3CC[C@]45C[C@]4(CC[C@H]5[C@@H](C)C[C@@H](O)[C@H](O)C(C)(C)O)[C@@]32C)[C@H](O)[C@@H](O)[C@@H]1O (some centres undefined)	CSC inhib 102
COc1ccc(-c2nnc(NC(=O)c3ccc(S(=O)(=O)N4CCCc5ccccc54)cc3)o2)cc1	aSyn UTR inh 69, SKKanGAS inh 94 (no result: CSC inhib)
N=C(N)c1ccc(/C=C/c2ccc(C(=N)N)cc2O)cc1	SKKanGAS inh 100
Cc1c(/C=N/Nc2nc3ccccc3[nH]2)c2ccccc2n1C	SKKanGAS inh 88
COc1ccc(Cl)cc1NC(=O)COC(=O)C1COc2ccccc2O1 (centres undefined)	none (no result: aSyn UTR inh, KLF5 inhibitor, IEC-6 tox, SKKanGAS inh)
COc1ccc(C2(C)NC(=O)N(CC(=O)Nc3ccc(C)cc3Br)C2=O)cc1OC (centres undefined)	none
COc1ccc2nc(NC(=O)c3ccccc3C(=O)O)sc2c1	none
Oc1nc(Nc2ccccc2)sc1/C=C1\C=Nc2ccccc21	SKKanGAS inh 54, CSC inhib inconclusive
CCCc1nnc(NC(=O)c2nc(S(=O)(=O)Cc3cccc(C)c3)ncc2Cl)s1	CSC inhib 108
Cc1ccc(C(=O)c2c(C)oc3c2C(=O)C(=O)c2ccccc2-3)cc1	SKKanGAS inh 93
CC(C)(C)c1ccc(Oc2ccc(NC(=O)c3ccccc3C(=O)O)cn2)cc1	aSyn UTR inh 86
CC(=O)N/C(=C\c1ccccc1)C(=O)OCC(=O)N(C)C1CCCCC1	none
COC(=O)c1c(NC(=O)c2nc3ccccc3s2)sc2c1CC(C)(C)NC2(C)C	aSyn UTR inh 104
CCOC(=O)Cc1csc(NC(=O)CN2CCCCC2)n1	none
CC(=O)NNC(=S)NC(=O)c1ccccc1	none (no result: CSC inhib)
CC(=O)n1c2c(c3ccccc31)OC(N)=C(C#N)C2c1cccc(Cl)c1Cl (centres undefined)	CSC inhib 76
O=C(Nc1ccccc1)Nc1cc(Cl)cc(Cl)c1	SKKanGAS inh 84, CSC inhib 81
Cc1coc2c1C(=O)C(=O)c1c-2ccc2c(C)cccc12	SKKanGAS inh 73 (no result: KLF5 inhibitor, IEC-6 tox)
CN(C)c1ccc(-n2cccc2/C=C/[N+](=O)[O-])cc1	CSC inhib 87
O=C(Nc1ccccc1)Nc1cc(OCC(F)(F)F)cc(OCC(F)(F)F)c1	aSyn UTR inh 74, SKKanGAS inh 52 (no result: CSC inhib)
COc1cccc(N2CCN(c3ncnc4c3[nH]c3ccc(F)cc34)CC2C)c1 (centres undefined)	IEC-6 tox 36, SKKanGAS inh inconclusive
COc1ccc(C(=O)Nc2sc(C)c(-c3ccccc3)c2C#N)cc1OC	SKKanGAS inh 54
Cc1ccc(S(=O)(=O)N2CCCC2)cc1C(=O)NCc1ccccc1CN1CCCC1	none (no result: aSyn UTR inh, KLF5 inhibitor, IEC-6 tox, SKKanGAS inh)
CCCCn1c(=O)[nH]c(=O)c2c1nc(CN1C(=O)c3ccccc3S1(=O)=O)n2CCC	none
O=C(Oc1c(Cl)cc(Cl)c2cccnc12)c1ccco1	SKKanGAS inh 85, CSC inhib active
CCOC(=O)/C(=N\Nc1ccc(Cl)cc1)c1csc(Nc2ccccc2)n1	SKKanGAS inh 73
COc1cc(/C=C2/C(=O)NN(c3ccc(C)c(Cl)c3)C2=O)cc([N+](=O)[O-])c1O	none
CC(=O)Nc1nc(-c2ccc([N+](=O)[O-])cc2)cs1	none
COc1ccc(/C=C/C(=O)NC(=S)NNC(=O)Cc2cccs2)cc1	SKKanGAS inh 109.2
O=C(NCc1ccccn1)Nc1cccc(Cl)c1	none
CCc1cc2c(SCC(=O)N(C)C3CCS(=O)(=O)C3)ncnc2s1 (centres undefined)	none
Cc1c(Cl)cccc1NC(=S)NCCC(c1ccccc1)c1ccccc1	SKKanGAS inh 79
COc1cc(CN2CCNC(=O)C2CC(=O)N2CCCN(C(C)=O)CC2)cc(OC)c1 (centres undefined)	none
COc1ccc(-c2sc3cc(OC)c(OC)cc3c2-c2ccc(O)cc2)cc1	CSC inhib 137 (no result: aSyn UTR inh, KLF5 inhibitor, IEC-6 tox, SKKanGAS inh)
CN1CCN(c2ccccc2NC(=O)c2ccc(-c3ccc(Cl)cc3Cl)o2)CC1	CSC inhib 101
O=C1c2oc3ccccc3c(=O)c2C(c2ccc(O)cc2)N1c1nccs1 (centres undefined)	none
CC(C)c1ccc(NC(=O)c2cc3c(=O)n(C)c4ccccc4c3n2C)cc1	CSC inhib 76
C=CCn1c2ccccc2c(=O)c2cc(C#Cc3ccccn3)ccc21	CSC inhib 76 (no result: aSyn UTR inh, KLF5 inhibitor, IEC-6 tox, SKKanGAS inh)
